Only some compounds are listed: those with a hit (about 2.3% of all), similar ones and a draw of the others.
CHO-K1 Ca ag: counter-screen for M1 agonists: effect in parental CHO-K1 cells | Fluo-8 calcium fluorescence; scaled to maximal ATP response, vehicle zero | activation, % at 3 µM | 360,000 tested, 0.48% active | AID 602248; in the data active means activation above about 15%;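 further: untransfected CHO-K1 host cells lacking M1 receptor as counterscreen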
M1 PAM: potentiates human M1 receptor response to acetylcholine; P11229; CHO-K1 hM1, Fluo-8 calcium fluorescence, ACh EC20; 0% = ACh EC20, 100% = maximal ACh; activation, % at 3 µM; 360,000 tested, 0.088% active; AID 588819; in the data active means activation above about 19%, passing the limit was not always enough
Target sequence (P11229 whole entry, looked up): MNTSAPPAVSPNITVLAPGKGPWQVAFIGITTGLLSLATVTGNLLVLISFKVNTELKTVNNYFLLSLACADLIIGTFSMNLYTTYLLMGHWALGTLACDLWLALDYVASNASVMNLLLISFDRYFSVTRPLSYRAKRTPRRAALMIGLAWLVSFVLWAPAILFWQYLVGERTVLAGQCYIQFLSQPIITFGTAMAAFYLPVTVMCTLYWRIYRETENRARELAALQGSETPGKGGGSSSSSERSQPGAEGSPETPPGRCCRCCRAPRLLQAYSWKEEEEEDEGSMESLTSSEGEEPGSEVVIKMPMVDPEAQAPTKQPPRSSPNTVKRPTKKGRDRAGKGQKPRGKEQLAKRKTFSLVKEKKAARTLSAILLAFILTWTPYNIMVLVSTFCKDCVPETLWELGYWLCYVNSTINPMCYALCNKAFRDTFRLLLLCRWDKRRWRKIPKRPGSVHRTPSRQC
CHO-K1 Ca antag: counter-screen for M1 antagonists: effect in parental CHO-K1 cells. inhibition, % at 3 µM. ATP-induced calcium, Fluo-8 fluorescence. 360,000 tested, 0.6% active;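 active means inhibition above a per-plate cutoff, the plate's mean sample inhibition plus 3 SD, cut at about 24% in these data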;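 further: 0% = DMSO plus EC80 ATP and 100% = DMSO alone without ATP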
M1 PAM parental: M1 PAM counterscreen hit in parental CHO-K1 cells; ATP EC20, Fluo-8 calcium fluorescence; 0% at ATP EC20, 100% at ATP max; activation, % at 3 µM; 360,000 tested, 0.02% active; AID 602247;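 active means activation above the run cutoff, the mean activation of all test compounds plus 3 SD, cut at about 40% in these data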;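 further: peak over basal fluorescence ratio in a 140 s read after ATP addition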
M1 ag: human M1 muscarinic receptor agonism; P11229; CHO-K1 hM1, Fluo-8 calcium fluorescence, agonist mode; 0% DMSO, 100% acetylcholine EC100; activation, % at 3 µM; 360,000 tested, 0.33% active; AID 588814;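 active means activation above the run's mean compound activation plus 3 SD, cut at about 16% in these data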;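 further: peak over basal fluorescence ratio within a 140 s kinetic read after compound addition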
M1 antag: blocks human M1 muscarinic receptor; CHO-K1 hM1, Fluo-8 calcium fluorescence, ACh EC80 antagonist; inhibition, % at 3 µM; 360,000 tested, 1.3% active;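 active means percent inhibition above its own plate's cutoff, namely the mean of that plate's compound wells plus 3 SD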;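 further: peak over basal fluorescence ratio during 140 s after agonist addition; 0% = ACh EC80 plus DMSO and 100% = DMSO alone without agonist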
Active calls of the source: *.

SMILES	CHO-K1 Ca ag	M1 PAM	CHO-K1 Ca antag	M1 PAM parental	M1 ag	M1 antag
COc1ccc(C(C)=O)cc1COC(=O)CNC(=O)c1ccc(F)cc1	2	-4	0	5	-5	2
Fc1ccc(-c2cc(C(F)(F)C(F)F)[nH]n2)cc1	26*	-7	-1	6	29*	14
CC(C)C(O)(C#CCN1CCCC1)c1ccccc1 (centres undefined)	2	-22	-10	19	-5	92*
CCSc1nc(-c2cccs2)nc2ccccc12	1	11	-14	12	-2	-12
O=C(Nc1cccc2cccnc12)C1CCCC1	4	13	2	19	-6	-8
CCNC(=O)C1(C)CCN1CCC(=O)c1ccc(C)cc1 (centres undefined)	0	15	-7	24	-1	-15
Cc1onc(-c2ccccc2)c1C(=O)NNC(=S)NC(=O)c1ccc2c(c1)OCO2	55*	-14	1	-13	52*	19
CCOC(=O)C1CCCN(Cc2c(C(=O)N3CCCCC3)nc3c(C)cccn23)C1 (centres undefined)	4	4	-18	11	10	-5
Cn1c(=O)c2c(nc(Oc3ccccc3Br)n2C)n(C)c1=O	1	7	-9	3	-1	-18
Cc1csc(NC(=O)CSc2nc(C(C)C)nc3ccccc23)n1	4	-5	0	0	-5	3
CC(C)(C)NC(=O)CN(C(=O)CCC(=O)Nc1nccs1)c1cccc(C(F)(F)F)c1	2	8	-2	5	3	-12
COC(=O)c1ccc(CNC(=O)C2CCC(=O)N(CCCc3ccccc3)C2)cc1 (centres undefined)	1	14	-3	11	-2	-10
CC(C)Oc1ccc(OCCCN2CCCCCC2)cc1	0	-20	-2	7	-7	36*
CCOc1ccc(NC(=O)CC2C(=O)N(CC)C(=S)N2NC(=O)c2ccncc2)cc1 (centres undefined)	1	9	-11	21	-1	-17
CN(CC(O)COC(c1ccccc1)c1ccccc1)C1CCCCC1 (centres undefined)	2	-32	-11	15	-12	30*
CCOc1ccsc1C(=O)O	1	1	30*	-27	-4	-1
NNC(=O)[C@H](Cc1ccccc1)NC(=O)Nc1ccc2c(c1)OCCO2	0	-22	-4	-13	-7	36*
Cc1ccc(S(=O)(=O)N2CCCC(C(=O)NCCc3ccc4c(c3)OCO4)C2)cc1 (centres undefined)	0	3	24*	-6	-4	-9
COc1ccc(CN2CCN(C(C)C)C(CCO)C2)cc1Cn1cncn1 (centres undefined)	0	7	2	9	-13	-7
O=C(COc1ccccc1Cl)NC(=O)NC1CCCC1	1	-22	-9	17	-9	34*
CCOC(=O)COn1c(SCC(=O)OCC)nc2ccccc2c1=O	1	2	26*	-9	-2	8
CCOc1ccccc1N(CC(=O)N1CCC(C)CC1)S(=O)(=O)c1ccc(C)cc1	-1	-16	8	-22	-7	32*
CCCn1c(N)c(C(=O)CSc2nnc(Cc3cccs3)n2C2CC2)c(=O)n(C)c1=O	1	-6	-4	14	-7	8
CS(=O)(=O)Cc1ccc(C(=O)NCC2(N3CCCCC3)CCCCC2)cc1	0	9	-9	22	-11	-15
Cc1ccc(-c2csc(N3CCC(NS(=O)(=O)c4ccc5c(c4)OCCO5)CC3)n2)cc1	7	-9	18	13	3	19*
Cc1ccc2c(C)c(C(=O)N(Cc3ccccc3)C3CCS(=O)(=O)C3)oc2c1 (centres undefined)	4	15	-17	27	2	-6
FC(F)Oc1ccc(-c2c[n+]3c(n2-c2ccccc2)CCCCC3)cc1	0	0	-3	-3	-7	-5

Source: PubChem (The Scripps Research Institute Molecular Screening Center)
